The structures appear in SMILES notation. In all, about 2,500 compounds went through this assay and about 1,500 (60%) were called active.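 The calls were made as follows: active = duplicate-averaged ratio beyond 3 SD from buffer wells, up or down, though filed actives are nearly all decreases; inactive = the rest.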 The set was probably picked from earlier hits. The list is a sample of the results.

Among the data in PubChem BioAssay AID623908 (Johns Hopkins Ion Channel Center, 2012) are ratio readout change values, retold here.

The nature of the experiment: dye ratio change in CHT-lacking host cells – cell-based, parental HEK293, membrane potential dye, counter-screen for CHT activator project (AID 623908). Particulars: parental HEK293, membrane potential dye fluorescence (FDSS); at 10 µM; measured after EC20 choline addition. (The purpose of a counterscreen is to sort out artefacts and off-target activity.)
On to `CN(C)c1cc[n+](Cc2ccccc2)cc1`, for which the ratio readout change was -40.2 (active). For the compound `Cn1c(=O)n(C)c2cc(C(=O)Nc3ccc4c(c3)OCO4)ccc21`, the ratio readout change is -33.9 (active). For `COc1ccc2nc(/N=C(\N)NC(=O)Nc3ccccc3)nc(C)c2c1`, the ratio readout change was -41.4 (active). Regarding `Cc1c(CCOC(=O)CC23CC4CC(CC(C)(C4)C2)C3)sc[n+]1Cc1ccc([N+](=O)[O-])cc1`, the ratio readout change was -47 (active). As to `CN(C)c1cc(N)c2ccccc2n1` (tested in a mixture with another compound), the ratio readout change is -62.3 (active). Consider `COC(=O)c1sc(C(F)(F)F)c(-c2ccccc2)c1S(=O)(=O)N(C)C`, for which the ratio readout change result is “inactive”.

On to `O=[N+]([O-])c1ccc(N2CCNCC2)cc1NCc1cccnc1`, for which the ratio readout change is -59.8 (active). The figure for `Cc1cc(=O)oc2cc(OCCC[n+]3ccccc3)ccc12` is -59.3 (active). Regarding `O=C(NCCC1=CCCCC1)C1CCN(Cc2cnn(-c3ccccc3)c2-n2cccc2)CC1`, the ratio readout change result was “inactive”.

Take `COc1ccc(Nc2cc(C)nc(-n3nc(C)cc3C)n2)cc1`: the ratio readout change entry is “inactive”. On to `CN1CCN(c2nc(Nc3ccc(O)cc3)nc3ccccc23)CC1`, for which the ratio readout change is -71.3 (active). Regarding `O=C(Nc1ccccc1N1CCN(c2ccccc2)CC1)c1cccc(F)c1`, the ratio readout change entry is “inactive”.

In the case of `Cc1cc(=O)oc2c(C)c(OC(C)C(=O)NC3CCN(Cc4ccccc4)CC3)ccc12` (configuration not stated), the ratio readout change is -52.2 (active).

Consider `CC1=CC(C)(C)N(C(=O)CSc2nnc(-c3ccccc3)o2)c2ccc(C)cc21`, for which the ratio readout change result is “inactive”. For `Cc1ccccc1C(=O)NCC(c1ccco1)N1CCc2ccccc21` (configuration not stated), the ratio readout change result was “inactive”. In the case of `CCN(CC)CCCNC(=O)c1cn(C)c2ccc(S(=O)(=O)N(C)C3CCCCC3)cc2c1=O`, the ratio readout change was -36.4 (active). The entry for `Cc1nnc(-c2ccc(Oc3ccc(C)c(C)c3)c([N+](=O)[O-])c2)o1` is “inactive”; for `CN(C)/C=C/C(=O)c1cnc2sccn2c1=O` it is -39.9 (active); for `N#Cc1ccc(/C=C2\CCn3c2nc2cc(C(=O)O)ccc2c3=O)cc1` it is -55.3 (active).

`CCN1CCN(c2ccc([N+](=O)[O-])cc2C(=O)c2ccc(Cl)cc2)CC1`: the ratio readout change entry was “inactive”. For `Clc1ccc(COn2c(-c3ccc(Cl)cc3Cl)nc3ncccc32)cc1`, the ratio readout change entry was “inactive”. As for `O=C(C1=C(O)C(=O)N(Cc2ccccc2)C1c1ccco1)c1ccco1` (configuration not stated), the ratio readout change result was “inactive”.

For `CCn1c(/C=C/Nc2ccccc2)[n+](CC)c2ccc(C(=O)OCC(F)(F)F)cc21`, the ratio readout change was -82.7 (active). For `Cc1ccc(-n2c(C)cc(/C=N\NC(=O)CC(=O)NC(C)C)c2C)cc1` the value was “inactive”. In the case of `N#C/C(=C\c1ccc(-c2cccc([N+](=O)[O-])c2)o1)C(=O)NCCN1CCOCC1`, the ratio readout change is -21.1 (active). In the case of `Cc1nc2ccccc2c(=O)n1CCCn1ccnc1`, the ratio readout change result was “inactive”. Consider `Cc1ccc2c(c1)N(CC(=O)N(Cc1ccccn1)Cc1ccco1)C(=O)C(C(C)C)O2` (configuration not stated), for which the ratio readout change entry is “inactive”.

Take `CN1CCN(c2cc3c(cc2F)c(=O)c(C(=O)O)cn3CCF)CC1`: the ratio readout change is -29.7 (active). For the compound `CN(C)c1ccnc(Nc2ccc(F)cc2)c1C#N`, the ratio readout change is -45.1 (active). Turning to `CCOC(=O)c1cn(CC)c2cc(F)c(F)cc2c1=O`, the ratio readout change was -63.5 (active). The figure for `CCn1cc(S(=O)(=O)c2cccc(C)c2)c(=O)c2cc(F)c(N3CCN(C)CC3)cc21` is -55.2 (active); for `Cc1c(C)c2c(OCC(=O)N[C@@H](C(=O)O)c3ccccc3)cc3c(c2oc1=O)CCC(C)(C)O3` it is “inactive”; for `O=C(CCC1CCN(C(=O)c2cccc(Cl)c2F)CC1)Nc1ccccc1` it is “inactive”. As to `CC(C)(C)Nc1nc(-c2ccccn2)nc2ccccc12`, the ratio readout change is -76.9 (active). Take `Cc1cc2c(cc1C)[n+](C)cn2CC(O)COCC1CC=CCC1` (configuration not stated): the ratio readout change was -37.2 (active).

In the case of `CC1(C)Cc2c(sc3nc4n(c(=N)c23)CCCCC4)CO1`, the ratio readout change was -42.5 (active). For the compound `Nc1scc[n+]1Cc1cccc2cccnc12`, the ratio readout change was -43.3 (active). With `CCN1CCCC1CNC(=O)c1cc2c(=O)n(C)c3ccccc3c2n1C` (configuration not stated), the ratio readout change was -28 (active). In the case of `CC(Nc1nc(N2CCN(CCO)CC2)nc2ccccc12)c1ccccc1` (configuration not stated), the ratio readout change was -58.8 (active). On to `Cc1nc(N=C(N)N)nc2c(C)cccc12`, for which the ratio readout change was -65.7 (active). With `COC(=O)c1ccc(C(NC(=O)OCc2ccccc2)/C(C)=C/[C@@H](C)C(=O)NCc2ccc(OC)c(OC)c2)cc1` (some centres not stated), the ratio readout change entry was “inactive”. As to `Cc1cccn2c(=O)c3cc(C#N)c(=O)n(CCCN4CCOCC4)c3nc12`, the ratio readout change was -48.2 (active). Take `O=C(Nc1ccncc1)c1ccc(Cl)c([N+](=O)[O-])c1`: the ratio readout change was -45.8 (active).

Turning to `CCN1/C(=C/c2ccc3ccc(C)cc3[n+]2CC)Sc2ccccc21`, the ratio readout change entry is “inactive”. On to `CCN1C(=NCCc2cccnc2)N[C@@H](c2ccccc2)[C@H](C(=O)OC)[C@H]1C`, for which the ratio readout change result was “inactive”. Regarding `Cn1c(=NC(=O)c2cnccn2)sc2ccccc21`, the ratio readout change was -49.1 (active). Consider `CCN(CC)CCC(c1cc(OC)c(OC)c(OC)c1)c1c(OC)cc(OC)c2c(-c3ccccc3)cc(=O)oc12` (configuration not stated), for which the ratio readout change is -25.5 (active). Consider `COc1ccccc1NC(=O)CN(c1ccccc1OC)S(=O)(=O)c1ccccc1`, for which the ratio readout change result was “inactive”.

In the case of `COc1ccc(Cn2c(-c3ccc(Cl)cc3)c[n+]3ccccc23)cc1`, the ratio readout change was -66.1 (active). Turning to `COc1cc2c(cc1OC)C(c1cccc([N+](=O)[O-])c1)=NCC2`, the ratio readout change was -64.5 (active). On to `CCCCN(CCCC)CC(O)Cn1c2ccccc2c(=O)c2ccccc21` (configuration not stated), for which the ratio readout change was -21.9 (active). Consider `C=CCNc1nnc(C)c2ccccc12`, for which the ratio readout change is -50.7 (active). For `CCOc1ccc(C2c3[nH]c4ccccc4c3CCN2Cc2cccn2-c2ncccn2)cc1` (configuration not stated) the value was “inactive”. As for `C[C@]1(C(=O)NCCc2c[nH]c3ccccc23)C=C[C@@H](Cc2ccccc2)N1C(=O)c1ccccc1`, the ratio readout change result is “inactive”. Take `COc1nc(N=C(N)N)nc2c(C)cccc12`: the ratio readout change was -78.8 (active). Turning to `O=C(COC(=O)C1CCN(S(=O)(=O)c2ccc3c(c2)OCCO3)CC1)Nc1ccccc1OC(F)F`, the ratio readout change entry was “inactive”.

Take `CN1CCc2c(sc3c2c(NCc2ccco2)nc2nnnn23)C1`: the ratio readout change is -34.6 (active). For `Cn1c(=O)n(Cc2ccco2)c(=N)c2c3c(sc21)CCCC3`, the ratio readout change was -31.5 (active). Regarding `O=C(c1ccc(F)c(S(=O)(=O)N2CCOCC2)c1)N(CCc1ccccc1)Cc1ccccc1`, the ratio readout change entry is “inactive”.

With `CC(Sc1nc2ccccc2c(=O)n1Cc1ccco1)C(=O)c1ccccc1` (configuration not stated), the ratio readout change result is “inactive”.

On to `COc1ccc([N+](=O)[O-])cc1N(CC(O)CN(CC(C)C)CC(C)C)S(=O)(=O)c1ccc(C)cc1` (configuration not stated), for which the ratio readout change entry is “inactive”.

Regarding `COc1ccc(Nc2nnc(C)c3ccccc23)cc1`, the ratio readout change was -50.6 (active).
